# Data published in PubChem BioAssay.
# The source made the active and inactive calls.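 Rule for the calls, unless noted: active = inhibition above 50%; inactive = the rest.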
# Assay: antimalarial activity against Dd2 strain (AID 2302;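 active = growth inhibition above 50% at the single 2 µM test dose, taken to imply half-maximal potency below 2 µM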;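 note: 0% = DMSO untreated growth and 100% = chloroquine plus artemisinin killed control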)
# Details: P. falciparum Dd2 in RBCs, LDH growth readout, 72 h; at 2 µM; active compounds read high
row,SMILES,growth inhibition
1,Cc1cc(-c2nc3ccc(C(=N)N)cc3[nH]2)c(C)cc1-c1nc2ccc(C(=N)N)cc2[nH]1,97% (active)
2,O=C(Nc1ccc(Cl)cc1)Nc1cccc(-c2cc(CNCCc3ccccc3)oc2-c2ccncc2)c1,92% (active)
3,Cc1cc(O)c2c(c1)OC(C)(C)C=C2C1=CCN(Cc2ccccc2)CC1,1% (inactive)
4,O=S(=O)(c1ccc(OCc2ccc(Cl)cc2)cc1)c1cc2c(cc1O)CCN(C1CCC1)CC2,63% (active)

# Assay: HepG2 cytotoxicity, primary screen, cytotoxicity control for P. falciparum antimalarial project, cell-based, ATP luminescence (AID 2303);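 note: 0% = DMSO wells and 100% = digitonin-killed cells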
# Details: HepG2 viability, 24-48 h, at 10 µM, active compounds read high
row,SMILES,inhibition
1,Cc1cc(=O)[nH]c(/N=C(/N)NOCCCc2ccccc2)n1,-4% (inactive)
2,NCCC(=O)Nc1ccc(-c2cnc3[nH]cc(-c4ccc(C(=O)O)cc4)c3c2)cn1,-8% (inactive)
3,Cc1nc(N)nc(N)c1-c1ccc(Br)c([N+](=O)[O-])c1,64% (active)
4,O=[N+]([O-])c1ccccc1C=NNc1ccnc2cc(Cl)ccc12,-5% (inactive)
5,Cc1cc(F)ccc1[C@H]1CNCCN1C(=O)N(C)C(C)(C)c1cc(C(F)(F)F)cc(C(F)(F)F)c1,24% (inactive)
6,CN1CCC(NCc2ccc(S(=O)(=O)Nc3ccc(Oc4cccc(Cl)c4)cc3)cc2)CC1,47% (inactive)
7,Cc1cc(N[C@@H](Cc2ccccc2)C(=O)NCc2cccs2)nc(NCCc2ccc(F)cc2)n1,3% (inactive)
8,COc1ccc([N+](=O)[O-])cc1N(Cc1ccccc1-c1ccccc1)S(=O)(=O)c1ccc(C(F)(F)F)cc1,3% (inactive)
9,O=C(Nc1ccc(CCN2CCC(c3nc(COCC(F)(F)F)c(-c4ccccc4)o3)CC2)cc1)c1ccc(F)cc1,9% (inactive)
10,CCCNCc1ccc(-c2ccc(CN(C(=O)c3nn(-c4ccccc4)nc3C)C3CCOCC3)cc2)nc1,14% (inactive)
11,CN(C)CCOc1cc(NC(=O)Nc2ccc(-c3ccccc3)cc2)ccc1I,9% (inactive)
12,CN1CCN(Cc2cccc(-c3ccc4c(Nc5ccc(Oc6ccccc6)cc5)ccnc4c3)c2)CC1,41% (inactive)
13,CN1CCN(c2ccc3nccc(CCN4CCC(NCc5ccc6c(n5)NC(=O)CO6)CC4)c3n2)CC1,9% (inactive)
14,CCCCCCN1CCCN(Cc2ccc(C(=O)Nc3ccc(C(C)C)cc3)cc2)CC1,40% (inactive)
15,CCOC(=O)c1c(C)n(-c2ccccc2)c2ccc(OC(=O)c3ccc(S(=O)(=O)N(CC)CC)cc3)cc12,-6% (inactive)
16,CCCCNC(=O)[C@@H](NC(=O)c1ccc(O)c(-c2ccc(Cl)c(Cl)c2)c1)C(C)C,-4% (inactive)
17,O=C(Cn1c(CCc2cccc(F)c2F)cc(=O)c2cccnc21)N(CCCn1ccnc1)Cc1ccc(-c2ccc(C(F)(F)F)cc2)cc1,38% (inactive)
18,CS(=O)(=O)n1c(CN2CCN(c3ncc(C(F)(F)F)cc3Cl)CC2)nc2ccccc21,-2% (inactive)
19,CCOc1cc(C(=O)NC2CCN(Cc3ccccc3)C2)ccc1-c1nc2ccc(Cl)cc2[nH]1 (centres undefined),7% (inactive)
20,OC(CNCc1ccccc1OCc1ccccc1)c1cc(Br)cs1 (centres undefined),16% (inactive)

row,SMILES,inhibition
1,Cc1nc2nc(N)nc(N)c2c(C)c1Cc1ccccc1,62% (active)
2,Cc1cnc(CS(=O)c2nc3ccc(C(F)(F)F)cc3[nH]2)cc1OCc1ccccc1 (centres undefined),-7% (inactive)
3,N#Cc1ccc(-c2ccc(C(=O)Nc3ccc4c(c3)CCN(C3CCC3)CC4)nc2)cn1,24% (inactive)
4,C[C@@H](CC1CCCCC1)OC(=O)N(C)[C@H]1CCN(C#N)C1,4% (inactive)
5,O=C(Cc1cccc(Cl)c1)N1CCc2cc3nccc(N4CCN5CCC[C@H]5C4)c3cc21,14% (inactive)
6,O=C(Nc1ccc(C(=O)N2CCN(CCN3CCN(c4cccc(C(F)(F)F)c4)CC3)CC2)cc1)c1cc(Cl)cc(Cl)c1,23% (inactive)
7,COc1ccc(NC(=O)Nc2cccc(-c3ccncc3)c2)cc1N1CCN(C)CC1,9% (inactive)
8,O=C(/C=C/c1ccc(Cl)c(Cl)c1)NCCCCN1CCCN(C(=O)Nc2ccc(F)c(Cl)c2)CC1,69% (active)
9,CS(=O)(=O)Nc1ccc2[nH]cc(C3CCN(CC(O)C4CCN(C(=O)/C=C/c5ccc(Cl)c(Cl)c5)CC4)CC3)c2c1 (centres undefined),28% (inactive)
10,CCCCCC1c2[nH]c3ccccc3c2CCN1C(=O)OCc1ccccc1 (centres undefined),3% (inactive)
11,O=C(NCCCCN1CCC(c2c[nH]c3ccc(-c4ccccc4)cc23)CC1)c1ccc(-c2ccccc2)cc1,48% (inactive)
12,O=C(NCc1ccc2c(c1)OCO2)c1nn(CCN2CCC(N3CCCC3)CC2)cc1-c1ccc(Cl)c(Cl)c1,21% (inactive)
13,CN1CCN(CCCCCCNc2c3ccccc3nc3ccccc23)CC1,35% (inactive)
14,CCN(CC)CCOC(=O)c1ccc(NC(=O)c2cn(-c3ccccc3)nc2-c2cccs2)cc1,25% (inactive)
15,CCN(CC)CCN(Cc1ccc(-c2ccc(C(F)(F)F)cc2)cc1)C(=O)CN1C(CCc2cccc(F)c2F)=NS(=O)(=O)c2ccccc21,36% (inactive)
16,CCN(CC)CCOc1ccc(N(Cc2ccc(C(C)(C)C)cc2)C(=O)c2ccc(Cc3ccccc3)cc2)cc1OC,5% (inactive)
17,Cc1cc(-c2nc3ccc(C(=N)N)cc3[nH]2)c(C)cc1-c1nc2ccc(C(=N)N)cc2[nH]1,0% (inactive)
18,O=C(Nc1ccc(Cl)cc1)Nc1cccc(-c2cc(CNCCc3ccccc3)oc2-c2ccncc2)c1,40% (inactive)
19,Cc1cc(O)c2c(c1)OC(C)(C)C=C2C1=CCN(Cc2ccccc2)CC1,-2% (inactive)
20,O=S(=O)(c1ccc(OCc2ccc(Cl)cc2)cc1)c1cc2c(cc1O)CCN(C1CCC1)CC2,11% (inactive)
